Measurements: PubChem BioAssay

Assay: binders of probe aFGF2 on microarray, primary screen, stem cell growth factor project, biochemical, small-molecule microarray, fluorescence 635/667 (AID 1067);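 also: measures binding of biotinylated aFGF2 protein to printed compounds on slides; z-score merges feature fluorescence and signal-to-noise across triplicate slides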
Details: higher = more signal
COc1ccc(CCNC(=O)[C@@H]2c3ccccc3C(=O)N(Cc3ccccc3)[C@H]2c2ccc(CO)cc2)cc1 showed a composite z-score of -0.0866. Work on COC(=O)C(CC#Cc1ccc2c(c1)[C@]1(C(=O)N2)[C@H](c2ccccc2OCCO)N2[C@H](c3ccccc3)[C@H](c3ccccc3)OC(=O)[C@H]2[C@@H]1C(=O)Nc1nc2ccccc2s1)C(=O)OC yielded a composite z-score of 0.0563. COc1cc2c(cc1OC)CN(C(=O)[C@@H]1[C@H]3C(=O)O[C@H](c4ccccc4)[C@H](c4ccccc4)N3[C@H](c3ccc(OCCO)cc3)[C@@]13C(=O)Nc1ccc(C#CCCO)cc13)CC2 gave a composite z-score of 0.105. With C[N+](C)(C)CCCCCCNC(=O)[C@H]1C[C@H]2C(=O)N3CCC[C@H]3C(=O)N2[C@H]1c1cccc(OCCO)c1 the composite z-score was 0.0111. C=C(C(=O)CC[C@H](OC(=O)c1cccnc1)c1ccc(OCCO)cc1)C(C)C gave a composite z-score of 0.0612. Work on C=C(COC)C(=O)CC[C@H](OC(=O)c1ccccc1-c1ccccc1C(=O)O)c1ccc(CO)o1 yielded a composite z-score of -0.128. In the case of COC(=O)[C@@]1(Cc2ccccc2)[C@H]2c3cc(C(=O)N4CCCC4)n(Cc4ccc(OC(F)(F)F)cc4)c3C[C@H]2CN1C(=O)c1ccccc1, the composite z-score is reported as 0.337. Work on CO[C@H]1O[C@H](CO)[C@@H](OC(=O)c2ccc(Br)cc2)[C@@H]2OC(=O)[C@H](Cc3cccc(Br)c3)C/C=C/C[C@@H](Cc3cccc(Br)c3)C(=O)O[C@@H]12 yielded a composite z-score of 0.0376. For Cc1ccc(N2C(=O)c3ccccc3[C@](C)(C(=O)NC(C)C)[C@@H]2c2ccc(CO)cc2)nc1, the composite z-score was -0.254. Molecule NC(=O)[C@@H]1[C@H]2C(=O)O[C@H](c3ccccc3)[C@H](c3ccccc3)N2[C@H](c2ccccc2OCCO)[C@@]12C(=O)Nc1ccc(C#CCCO)cc12 has a composite z-score of -0.0502. Molecule O=C1O[C@H](c2ccccc2)[C@H](c2ccccc2)N2[C@H]1[C@@H](C(=O)N1CCN(c3ncccn3)CC1)[C@]1(C(=O)Nc3ccc(C#CCCO)cc31)[C@H]2c1ccc(OCCO)cc1 has a composite z-score of 0.0229. For CCCC=C(CCC)[C@@H](NS(=O)(=O)c1cccc2cccnc12)c1ccc(C(=O)OC)cc1, the composite z-score was 0.84.

Assay: binders of probe aFGF10 on microarray, primary screen, stem cell growth factor project, biochemical, small-molecule microarray, fluorescence 635/667 (AID 1071);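 also: score merges 667 nm spot intensity and signal to noise from triplicate slides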
Details: higher = more signal
O=C1C[C@@](C(=O)O)(c2ccc([N+](=O)[O-])cc2)[C@@H](c2ccc(CO)cc2)N1CC12CC3CC(CC(C3)C1)C2 gave a composite z-score of 0.527. Cc1ccc(S[C@]2(C(=O)O)CC(=O)N(Cc3ccccc3C(F)(F)F)[C@@H]2c2ccc(CO)cc2)cc1 gave a composite z-score of -0.338. For COC(=O)c1ccc(OC)c(/C=C\CC(CCc2ccccc2)OC(C)=O)c1 (stereo not drawn), the composite z-score was -0.672. Molecule C#CCNS(=O)(=O)N(C)C has a composite z-score of 0.276. O=C1CSC(c2cccc([N+](=O)[O-])c2)N1c1ccccc1 (stereo not drawn) showed a composite z-score of 0.508. CCN(CC)c1ccc(N2CC=CC34O[C@@H]5/C=C\CCCOC(=O)C5[C@H]3C(=O)N(CCCCCO)[C@@H]4C2=O)cc1 (stereo partly drawn) showed a composite z-score of -1.03. Molecule OCc1ccc(-c2cc[n+](Cc3cccc(OC(F)(F)F)c3)cc2)cc1 has a composite z-score of -0.0076. For COCC1=C([C@H](O)CCc2ccccc2)[C@H](CO)[C@@H]2C(=O)N(C)C(=O)[C@@H]2C1, the composite z-score was 0.367. Molecule COC(=O)[C@@]1(Cc2ccc(F)cc2)[C@H]2c3cc(C(=O)N(C)C)n(Cc4ccc(C)c(F)c4F)c3C[C@H]2CN1C(=O)c1ccccc1 has a composite z-score of 0.795. Work on CCOC(=O)C[C@H]1[C@H](OC(=O)c2ccc(C(=O)c3ccccc3)cc2)[C@@H](NC(=O)C2CCCCC2)c2cc(OCCCO)ccc2N1C(=O)Cc1ccc(OC)cc1 yielded a composite z-score of 0.348. For CCCN1C(=O)[C@@]2(Cc3ccccc3)N=C(c3ccc(OCCCO)cc3)O[C@H]2c2ccccc21, the composite z-score was 0.186. For O=C1C2C=CC(C(O)c3ccccn3)N(Nc3ccccc3)C2C(=O)N1c1ccccc1 (stereo not drawn), the composite z-score was 0.356. With COc1cc(C(O)C2C=CC3C(=O)N(C)C(=O)C3N2NC(=O)OC(C)(C)C)cc(OC)c1OC (stereo not drawn) the composite z-score was 0.469. COCC(=C=CC[C@@H](O)c1ccccc1OCCO)C[C@@H](O)c1ccccn1 showed a composite z-score of 0.159. In the case of C[N+](C)(C)CCCC[C@@H]1NC(=O)[C@@H]2C[C@H](C(=O)O)[C@H](c3cccc(OCCO)c3)N2C1=O, the composite z-score is reported as -0.372. Work on C=CCC(OC(C)=O)[C@@H]1[C@@H](N(Cc2ccc(-c3cccc(C(F)(F)F)c3)o2)C(=O)c2cccc3ccccc23)c2cc(OCCCO)ccc2N1C(=O)c1ccc(-c2ccccc2)cc1 (stereo partly drawn) yielded a composite z-score of -0.212. In the case of COCCCNC(=O)[C@@]1(C)c2ccccc2C(=O)N(c2ccc(C)cn2)[C@H]1c1ccc(CO)cc1, the composite z-score is reported as -1.12. COCCCNC(=O)[C@@]1(Cc2ccccc2CN=[N+]=[N-])N=C(c2ccc(OCCCO)cc2)O[C@H]1c1ccccc1N=[N+]=[N-] showed a composite z-score of 1.18. In the case of CC1(C)[C@@H]2CC(C(O)C3C=CC4C(=O)N(c5ccccc5)C(=O)C4N3Nc3ccccc3F)=C[C@@H]1C2 (stereo partly drawn), the composite z-score is reported as 1.03. CCOC(=O)C[C@H]1[C@H](OC(=O)Cc2ccc3c(c2)OCO3)[C@@H](NC(=O)c2ccccc2)c2cc(OCCCO)ccc2N1C(=O)c1ccc2ccccc2n1 showed a composite z-score of 0.352. In the case of C=CC[C@]1(C(=O)NCC(O)CO)N=C(c2ccc(OCCCO)cc2)O[C@H]1c1ccccc1N=[N+]=[N-] (stereo partly drawn), the composite z-score is reported as 0.154. C=C(COC)C(=O)CC[C@H](OC(=O)c1ccccc1-c1ccccc1C(=O)O)c1ccc(OCCO)cc1 showed a composite z-score of 0.512. COC(=O)[C@@]1(Cc2ccc(OC)cc2)[C@H]2c3cc(C(=O)N(C)C)n(Cc4cc(F)c(F)c(F)c4)c3C[C@H]2CN1C(=O)c1ccccc1 gave a composite z-score of 0.594. C=CCC(OC(C)=O)[C@@H]1[C@@H](N(Cc2ccc(-c3ccccc3)cc2)C(=O)Cc2ccc(OC)cc2)c2cc(OCCCO)ccc2N1C(=O)c1ccc(-c2ccccc2)cc1 (stereo partly drawn) showed a composite z-score of -0.0965. For COc1ccc(CCNC(=O)[C@@H]2c3ccccc3C(=O)N(Cc3ccccc3)[C@H]2c2ccc(CO)cc2)cc1, the composite z-score was -0.101. With COC(=O)C(CC#Cc1ccc2c(c1)[C@]1(C(=O)N2)[C@H](c2ccccc2OCCO)N2[C@H](c3ccccc3)[C@H](c3ccccc3)OC(=O)[C@H]2[C@@H]1C(=O)Nc1nc2ccccc2s1)C(=O)OC the composite z-score was 0.605. COc1cc2c(cc1OC)CN(C(=O)[C@@H]1[C@H]3C(=O)O[C@H](c4ccccc4)[C@H](c4ccccc4)N3[C@H](c3ccc(OCCO)cc3)[C@@]13C(=O)Nc1ccc(C#CCCO)cc13)CC2 gave a composite z-score of 0.944. Molecule C[N+](C)(C)CCCCCCNC(=O)[C@H]1C[C@H]2C(=O)N3CCC[C@H]3C(=O)N2[C@H]1c1cccc(OCCO)c1 has a composite z-score of 0.573. In the case of C=C(C(=O)CC[C@H](OC(=O)c1cccnc1)c1ccc(OCCO)cc1)C(C)C, the composite z-score is reported as 0.404. Work on C=C(COC)C(=O)CC[C@H](OC(=O)c1ccccc1-c1ccccc1C(=O)O)c1ccc(CO)o1 yielded a composite z-score of 0.738. Molecule COC(=O)[C@@]1(Cc2ccccc2)[C@H]2c3cc(C(=O)N4CCCC4)n(Cc4ccc(OC(F)(F)F)cc4)c3C[C@H]2CN1C(=O)c1ccccc1 has a composite z-score of 0.42. CO[C@H]1O[C@H](CO)[C@@H](OC(=O)c2ccc(Br)cc2)[C@@H]2OC(=O)[C@H](Cc3cccc(Br)c3)C/C=C/C[C@@H](Cc3cccc(Br)c3)C(=O)O[C@@H]12 gave a composite z-score of 1.12. In the case of Cc1ccc(N2C(=O)c3ccccc3[C@](C)(C(=O)NC(C)C)[C@@H]2c2ccc(CO)cc2)nc1, the composite z-score is reported as -1.11. NC(=O)[C@@H]1[C@H]2C(=O)O[C@H](c3ccccc3)[C@H](c3ccccc3)N2[C@H](c2ccccc2OCCO)[C@@]12C(=O)Nc1ccc(C#CCCO)cc12 gave a composite z-score of -0.0477. Molecule O=C1O[C@H](c2ccccc2)[C@H](c2ccccc2)N2[C@H]1[C@@H](C(=O)N1CCN(c3ncccn3)CC1)[C@]1(C(=O)Nc3ccc(C#CCCO)cc31)[C@H]2c1ccc(OCCO)cc1 has a composite z-score of 1.26. Work on CCCC=C(CCC)[C@@H](NS(=O)(=O)c1cccc2cccnc12)c1ccc(C(=O)OC)cc1 yielded a composite z-score of 1.65.
